Where “and” joins values, the source holds several entries; their conditions need not be identical. Equal values may be shown once. For some assays here: Results with a measured potency or affinity are listed apart. Calls of active or inactive are those of the source.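 How the source made its calls, unless noted: active means thallium flux through the channel raised or lowered by more than 3 SD from vehicle-only wells, actives on both sides; inactive means the rest.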
Tests used:
[1] = P. berghei load reduction in hepatocytes – cell-based, HepG2, luciferase luminescence, HepG2 viability, primary screen (AID 624349; in the data active means parasite load remaining mostly below about 12%, no sharp cut-off; inactive means mostly above about 10%;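 further: 100% = mean of DMSO negative control wells on the same plate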); settings: P. berghei liver stage in HepG2, luciferase luminescence, concentration not given here; parasite load remaining: stronger effect = lower value; viability: measured here: HepG2 viability without parasites
[2] = signal quenchers or enhancers, Cy5 substrate/SSB – biochemical, NIH Clinical Collection, E. coli SSB, artefact control for HCV NS3 helicase inhibitor project (AID 743268; call rule not given here); settings: Cy5-oligo bound E. coli SSB, fluorescence interference
[3] = test system: Hepatitis C virus NS3 helicase; experiment: blockers of NS3h binding to DNA – biochemical, fluorescence polarization, NIH Clinical Collection, primary screen (AID 743270; call rule not given here); settings: NS3 helicase binding to Cy5-dT15 DNA, stronger effect = higher value, concentration not given here
[4] = molecular target: Single-stranded DNA-binding protein (Escherichia coli (strain K12)) (UniProt P0AGE0); experiment: SSB-ssDNA binding inhibitors – biochemical, fluorescence polarization, NIH Clinical Collection, counter-screen for HCV NS3 helicase inhibitor project (AID 743271; in the data active means inhibition above about 28%); settings: E. coli SSB-DNA binding, stronger effect = higher value, concentration not given here
[5] = compounds distorting NS3 helicase fluorescence signal – biochemical, NIH Clinical Collection, artefact control for HCV NS3 helicase inhibitor project (AID 743272; call rule not given here;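 further: HCV NS3 helicase with a Cy5 labelled single stranded DNA probe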); settings: fluorescence interference counterscreen, HCV NS3 helicase assay; stronger effect = lower value
[6] = test system: Neuropilin-2 / VEGF-C interaction (human); experiment: small molecules blocking Neuropilin-2/VEGF-C interaction – biochemical, microplate binding format, z-score (AID 743281; call rule not given here); settings: microplate NRP2/VEGF-C binding assay; stronger effect = lower value
[7] = modulation of C. elegans fzo-1 (AID 1259413; call rule not given here;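 further: fzo-1 mutant C. elegans worms in liquid wells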); settings: C. elegans fzo-1 modulator screen, mean read-out; stronger effect = higher value
[8] = viability loss with induced miR-34 in A549 – imaging, A549 dox-inducible miR-34, nuclei and caspase counts, primary screen (AID 1347080;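 active means compounds whose cell count with miR-34 switched on is under 0.7 times the count with it off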); settings: A549 miR-34 inducible, Hoechst nuclei count, 48 h
[9] = galactose survival enhancers in mitochondrial complex I cybrids – cell-based, galactose medium, ATP luminescence, primary screen (AID 1645843;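 active means z-score of at least 1.8 in each of two replicates, scored against plate mean and spread of sample wells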;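 further: positive z means more ATP and so rescue of galactose-driven cybrid death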); settings: complex I mutant cybrid cells, 72 h, stronger effect = higher value
F380Y = experiment: BK channel mutant inhibitors and activators – cell-based, U2OS BacMam, thallium flux, beta subunits, selectivity assay, profiling panel (AID 1259406); settings: U2OS BacMam BK variants, at 30 µM;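 further: initial slope of Thallos dye fluorescence rise after thallium is added; log ratio against the mean of 0.3% DMSO vehicle wells on the same plate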
F380Y/beta1 = experiment: as above; settings: U2OS BacMam BK variants, at 30 µM
F380Y/beta2Delta = experiment: as above; settings: U2OS BacMam BK variants, at 30 µM
F380Y/beta4 = experiment: as above; settings: U2OS BacMam BK variants, at 30 µM
[10] = molecular target: Calcium-activated potassium channel subunit alpha-1 (Homo sapiens) + Leucine-rich repeat-containing protein 26 (Homo sapiens) (UniProt Q12791+Q2I0M4); experiment: as above; settings: U2OS BacMam BK variants, F380Y/Slo1WT/gamma1, at 30 µM
R275C = experiment: as above; settings: U2OS BacMam BK variants, at 30 µM
R275C/beta1 = experiment: as above; settings: U2OS BacMam BK variants, at 30 µM
R275C/beta2Delta = experiment: as above; settings: U2OS BacMam BK variants, at 30 µM
R275C/beta4 = experiment: as above; settings: U2OS BacMam BK variants, at 30 µM
R275C/Slo1WT/beta2 = experiment: as above; settings: U2OS BacMam BK variants, at 30 µM
[11] = MELAS cybrid and Rieske KO viability enhancers – cell-based, MELAS cybrids, Rieske KO mouse fibroblasts, CellTiter-Glo, primary screen (AID 1508586;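 active means mean z-score across replicates of 1.96 or higher in either the MELAS or the Rieske mutant cell line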;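 further: z relative to plate mean and SD of compound and empty wells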); settings: low glucose
[12] = compounds altering circadian rhythm period length – cell-based, LOPAC library, luminescence reporter (AID 2774; call rule not given here;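 further: values are relative to mean of DMSO wells on each plate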); settings: circadian reporter cells, at 7 µM, actives lie on both sides
[13] = test system: Hepatitis C virus NS3 helicase; experiment: blockers of NS3h binding to ssDNA – biochemical, fluorescence polarization, LOPAC1280 library, primary screen (AID 687035; in the data active means inhibition above about 37%); settings: Purified HCV NS3 helicase, Cy5-dT15 ssDNA binding fluorescence polarization; stronger effect = higher value; concentration not given here
[14] = compounds altering Cy5-DNA-NS3h complex signal – biochemical, LOPAC1280, artefact control for HCV NS3 helicase inhibitor project (AID 687037; call rule not given here); settings: Cy5-DNA-NS3h complex fluorescence interference counterscreen
[15] = test system: Aerobactin synthetase IucA (Klebsiella pneumoniae, hypervirulent); experiment: biochemical IucA inhibition screen of LOPAC library by absorbance (AID 1346212; call rule not given here;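 further: 100% = no compound wells and 0% = no enzyme wells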); settings: IucA enzyme assay, absorbance (OD) readout; stronger effect = lower value;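 tested at 8 µM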
[16] = blockers of cellular phospholipid synthesis – cell-based, LOPAC library, screen 4, primary screen (AID 1347384; call rule not given here); settings: animal cells, phospholipid biosynthesis inhibition screen; at 10 µM
[17] = blockers of polyQ-driven CASP3 activation – cell-based (AID 1583); settings: polyglutamine-induced caspase-3 activation, cell assay; stronger effect = higher value;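 tested at 10 µM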
[18] = yeast 75Q aggregation reduction – 75Q-TubU reporter (AID 1593); settings: Yeast 75Q polyglutamine aggregation reporter
[19] = restoration of touch response, mutant HTT neurons – whole organism, C. elegans mechanosensory neurons, N-terminal huntingtin (AID 1599); settings: C. elegans polyQ-huntingtin mechanosensory neurons, stronger effect = higher value
[20] = blockers of cytochrome c efflux from mitochondria – biochemical, purified mitochondria (AID 1603); settings: stronger effect = lower value;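 further: mouse liver mitochondria challenged with calcium chloride; signal normalized to the plate average as 100%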
[21] = polyglutamine aggregate formation blockers (AID 1604); settings: polyglutamine-induced protein aggregation inhibition assay; stronger effect = higher value; tested at 2.5 µM
[22] = glutamate transport activators, MN-1 cells, MN-1 cell line (AID 1612); settings: MN-1 motor neuron cells, stronger effect = higher value;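 further: tested at 1 µM final; 0% = mean of DMSO vehicle wells on each plate; positive means more glutamate uptake than control and negative means less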
[23] = GFP-Q80 aggregate reduction, neuronal-like cells, cell-based, NGF-treated PC12, GFPQ80 (AID 1614); settings: PC12 NGF-treated GFP-polyQ80 inclusion reduction;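 further: lower means fewer inclusions and 0 means no inclusions at all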
[24] = 75Q-TubH aggregate inhibition, S. cerevisiae, yeast (AID 1616); settings: S. cerevisiae 75Q-TubH polyglutamine aggregation suppression; stronger effect = higher value
[25] = measured here: relative caspase fold change +Dox/-Dox
[26] = measured here: total cells with miR-34 induction, stronger effect = lower value
[27] = measured here: total cells without miR-34 induction

Calcium-activated potassium channel subunit alpha-1 (Homo sapiens) + Leucine-rich repeat-containing protein 26 (Homo sapiens), sequence (Q2I0M4 whole entry, looked up, one chain of several): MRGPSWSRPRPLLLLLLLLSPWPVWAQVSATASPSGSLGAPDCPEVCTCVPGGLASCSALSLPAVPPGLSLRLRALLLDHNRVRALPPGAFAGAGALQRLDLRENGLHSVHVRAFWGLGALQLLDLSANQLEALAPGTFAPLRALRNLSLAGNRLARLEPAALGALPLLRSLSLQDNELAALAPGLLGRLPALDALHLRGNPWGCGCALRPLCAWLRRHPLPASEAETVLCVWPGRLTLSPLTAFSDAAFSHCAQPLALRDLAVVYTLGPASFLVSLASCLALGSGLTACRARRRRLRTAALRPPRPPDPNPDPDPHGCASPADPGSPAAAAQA

Cc1nnc2n1-c1ccc(Cl)cc1C(c1ccccc1)=NC2
9000: cell count [8, 26]
8940: cell count [8, 27]
1.21: fold change [8, 25]
72.1%: viability [1]
inactive: parasite load remaining [1] 139% | fluorescence ratio [2] 1.03 | inhibition [3] -4.36% | inhibition [4] -1.64% | fluorescence ratio [5] 0.99 | z-score [6] -0.124 | mean signal [7] 234 | fold change ([8]; stronger effect = lower value) 1.01 | z-score [9] 0.965 | log fold change Tl+ flux (F380Y) -0.0314 | log fold change Tl+ flux (F380Y/beta1) -0.00299 | log fold change Tl+ flux (F380Y/beta2Delta) -0.00534 | log fold change Tl+ flux (F380Y/beta4) -0.0542 | log fold change Tl+ flux [10] -0.0153 | log fold change Tl+ flux (R275C) 0.0519 | log fold change Tl+ flux (R275C/beta1) 0.00402 | log fold change Tl+ flux (R275C/beta2Delta) 0.0255 | log fold change Tl+ flux (R275C/beta4) 0.0351 | log fold change Tl+ flux (R275C/Slo1WT/beta2) -0.00622

COc1ccc(CCN)cc1OC
8740: cell count [8, 26]
72%: viability [1]
7830: cell count [8, 27]
inactive: parasite load remaining [1] 69.1% | fluorescence ratio [2] 0.93 | inhibition [3] -0.22% | inhibition [4] 5.91% | fluorescence ratio [5] 0.92 | z-score [6] -0.441 | mean signal [7] 274 | fold change ([8]; stronger effect = lower value) 1.12 | z-score ([11]; MELAS cybrid survival, CellTiter-Glo 48 h, stronger effect = higher value) 0.19 | z-score [9] 0.46 | log fold change Tl+ flux (F380Y) -0.0565 | log fold change Tl+ flux (F380Y/beta1) 0.00413 | log fold change Tl+ flux (F380Y/beta2Delta) -0.0175 | log fold change Tl+ flux (F380Y/beta4) -0.0433 | log fold change Tl+ flux [10] -0.00222 | log fold change Tl+ flux (R275C) -0.00436 | log fold change Tl+ flux (R275C/beta1) -0.0128 | log fold change Tl+ flux (R275C/beta2Delta) -0.00532 | log fold change Tl+ flux (R275C/beta4) -0.0169 | log fold change Tl+ flux (R275C/Slo1WT/beta2) -0.0122
0.533: fold change [8, 25]
0.0302: z-score ([11]; Rieske KO mouse fibroblast survival, CellTiter-Glo 72 h)

COC(=O)N1CCN(C(=O)Cc2ccc(Cl)c(Cl)c2)C(CN2CCCC2)C1 (stereo unspecified)
inactive: period change [12] -0.045 h | parasite load remaining [1] 76.7% | inhibition [13] -4% | fluorescence ratio (interference) [14] 1 | fluorescence ratio [2] 1.05 | inhibition [3] 4.36% | inhibition [4] 2.21% | fluorescence ratio [5] 1.03 | z-score [6] 1.19 | mean signal [7] 274 | remaining activity [15] 101% | fold change ([8]; stronger effect = lower value) 0.961 | fold change ([8]; stronger effect = lower value, cell number ratio, induced over uninduced) 0.883 | outcome [16] | z-score [9] -0.09 and 0.285 | log fold change Tl+ flux (F380Y) 0.0797 | log fold change Tl+ flux (F380Y/beta1) 0.0396 | log fold change Tl+ flux (F380Y/beta2Delta) 0.0718 | log fold change Tl+ flux (F380Y/beta4) 0.0372 | log fold change Tl+ flux [10] -0.0265 | log fold change Tl+ flux (R275C) -0.00833 | log fold change Tl+ flux (R275C/beta1) 0.0475 | log fold change Tl+ flux (R275C/beta2Delta) 0.0511 | log fold change Tl+ flux (R275C/beta4) 0.0175 | log fold change Tl+ flux (R275C/Slo1WT/beta2) 0.0529
75.4%: viability [1]
10100 and 8750: cell count [8, 26]
1.01 and 1.9: fold change [8, 25]
10500 and 9910: cell count [8, 27]

CN=C1CN(O)C(c2ccccc2)=c2cc(Cl)ccc2=N1
-4.65%: glutamate uptake change [22]
6.92%: inhibition [17]
active: log fold change Tl+ flux (R275C/beta1) 0.11
1.36: fold change [8, 25]
32%: inhibition of aggregation [21]
-9.17: rescue above control [19]
11000: cell count [8, 27]
68.2%: viability [1]
1.55: aggregation suppression score [24]
inactive: parasite load remaining [1] 61% | fluorescence ratio [2] 0.93 | inhibition [3] -3.71% | inhibition [4] 1.97% | fluorescence ratio [5] 0.94 | z-score [6] 0.413 | mean signal [7] 209 | fold change ([8]; stronger effect = lower value) 0.896 | z-score [9] 0.34 | log fold change Tl+ flux (F380Y) 0.0582 | log fold change Tl+ flux (F380Y/beta1) 0.0256 | log fold change Tl+ flux (F380Y/beta2Delta) 0.0735 | log fold change Tl+ flux (F380Y/beta4) 0.0618 | log fold change Tl+ flux [10] 0.00615 | log fold change Tl+ flux (R275C) -0.0835 | log fold change Tl+ flux (R275C/beta2Delta) 0.0426 | log fold change Tl+ flux (R275C/beta4) 0.0262 | log fold change Tl+ flux (R275C/Slo1WT/beta2) -0.0229
2: inclusion score [23]
1.33: cytochrome c release ratio [20]
1.19: score [18]
9820: cell count [8, 26]

CCOC(=O)C1(c2ccccc2)CCN(CCC(C#N)(c2ccccc2)c2ccccc2)CC1
4740: cell count [8, 26]
1.81: fold change [8, 25]
active: log fold change Tl+ flux (R275C/beta1) -0.137 | log fold change Tl+ flux (R275C/beta2Delta) -0.169
4590: cell count [8, 27]
62%: viability [1]
inactive: parasite load remaining [1] 6.85% | fluorescence ratio [2] 0.99 | inhibition [3] 1.98% | inhibition [4] 4.52% | fluorescence ratio [5] 0.88 | z-score [6] -0.718 | mean signal [7] 215 | fold change ([8]; stronger effect = lower value) 1.03 | z-score [9] -1.88 | log fold change Tl+ flux (F380Y) -0.0196 | log fold change Tl+ flux (F380Y/beta1) -0.0124 | log fold change Tl+ flux (F380Y/beta2Delta) -0.00205 | log fold change Tl+ flux (F380Y/beta4) 0.0154 | log fold change Tl+ flux [10] -0.0542 | log fold change Tl+ flux (R275C) 0.0145 | log fold change Tl+ flux (R275C/beta4) -0.00148 | log fold change Tl+ flux (R275C/Slo1WT/beta2) 0.0218

— PubChem BioAssay
